Giardia FBPA inh: qHTS Assay for Inhibitors of Fructose-1,6-bisphosphate Aldolase from Giardia Lamblia | purified Giardia FBPA | hit rate 0.71% among 290,000 | Potency, µM (titrated, usually from 59.6 µM), for the others: top-dose activity, negative = inhibition, actives largely listed as inhibitors | AID 2451, 2010; also: nearly all actives have a fitted effect of over 55% in size
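40 nM FBPA preincubated 10 min at RT with compound (up to 57.5 uM final), then substrate plus GAPDH/TPI/NAD/arsenate coupling and diaphorase/resazurin added. Fluorescence read after 20 min at RT, 525/598 nm.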
RE007 growth inh: qHTS Assay for Inhibitors of the HIV-1 protein Vpr; hit rate 0.21% among 360,000; Potency, µM (highest dose often 92.2 µM), for the others: top-dose activity change, negative = less growth, most hits filed as inhibitors; S. pombe RE007 Vpr strain, BacTiter-Glo ATP luminescence, 24 h; AID 651644, 2012; active = well fitted falling curve with a large enough effect; inconclusive = small, poorly fitted or top-dose-only effect; inactive = no such curve, though single readings can be large or run the other way; also: nearly all actives have a fitted effect of over 50% in size
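Fission yeast RE007 carrying one integrated HIV-1 vpr copy, seeded at OD 0.01 in PMG+AL medium with 23 nL pinned compound. Grown 24 h at 30 degrees; viability read by BacTiter-Glo luminescence after 5 min.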
Tb PYK inh: qHTS of Trypanosoma Brucei Inhibitors. pyruvate kinase (Trypanosoma brucei), Q57TT1. AID 624173, 2012. TbPYK enzyme, Kinase-Glo Plus ATP luminescence, 45 min. Potency, µM (series often up to 76.8 µM), without a hit: top-dose activity, negative = inhibition, hits mostly inhibitors. hit rate 0.12% among 410,000; also: nearly all actives have a fitted effect of over 50% in size
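Luminescent Kinase-Glo Plus end-point after 45 min room-temperature reaction of T. brucei pyruvate kinase started with 130 uM ADP (final). Buffer TEA 50 mM pH 7.2 with KCl, MgCl2, BSA, Tween-20; titration-based qHTS with fitted concentration-effect curves.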
Sm TGR inh: qHTS Assay for the Inhibitors of Schistosoma Mansoni Peroxiredoxins. hit rate 3% among 360,000. AID 485364, 2010. purified TGR, DTNB reduction, TNB absorbance 405 nm. Potency, µM (top dose mostly 114 µM), for inactives: top-dose activity change, negative = inhibition, usual class: inhibitors; also: nearly all actives have a fitted effect of over 60% in size
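Kinetic colorimetric format: TGR-catalysed, NADPH-driven DTNB reduction monitored via TNB absorbance. Enzyme dispensed at 20 nM; compound exposure 15 min at room temperature before reaction start.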
LmPK inh: qHTS Assay for Inhibitors of Leishmania Mexicana Pyruvate Kinase (LmPK). purified LmPK, Kinase-Glo ATP luminescence, 1 h. AID 1721, 2009. Potency, µM (highest dose often 57.5 µM), inactives show top-dose activity change, negative = inhibition, actives largely listed as inhibitors. hit rate 0.37% among 290,000
Target sequence (Q27686 whole entry, looked up): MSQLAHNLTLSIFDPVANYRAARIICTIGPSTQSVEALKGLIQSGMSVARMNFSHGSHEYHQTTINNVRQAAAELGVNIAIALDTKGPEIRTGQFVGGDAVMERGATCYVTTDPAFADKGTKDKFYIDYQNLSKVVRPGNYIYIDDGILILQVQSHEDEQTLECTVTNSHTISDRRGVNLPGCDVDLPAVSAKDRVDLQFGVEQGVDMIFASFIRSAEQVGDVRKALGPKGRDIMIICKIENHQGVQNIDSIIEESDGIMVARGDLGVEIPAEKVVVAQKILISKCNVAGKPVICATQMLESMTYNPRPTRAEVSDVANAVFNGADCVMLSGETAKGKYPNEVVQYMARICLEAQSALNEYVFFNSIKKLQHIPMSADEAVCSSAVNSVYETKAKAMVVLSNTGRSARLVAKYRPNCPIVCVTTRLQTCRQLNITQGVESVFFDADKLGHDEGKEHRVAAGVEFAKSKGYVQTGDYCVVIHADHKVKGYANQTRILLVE
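Purified LmPK (0.1 nM) converted ADP (0.1 mM) to ATP with PEP (0.5 mM) in imidazole buffer pH 7.2 with KCl and MgCl2, 1 h at room temperature. ATP was read by Kinase-Glo luminescence; data normalized to uninhibited and no-enzyme controls.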
* hit, by the source's call; ? = inconclusive; · = no result shown; [ ] = remark or other dose. Sampled rows, rich in hits. Any-hit rate of the full collection: about 3.3%. Unless noted, calls follow the shape of the dose curve; as a rule, active = well fitted curve in the direction sought with a large enough effect; inconclusive = small, poorly fitted or top-dose-only effect, or another doubt; inactive = no such curve, though single readings can be large; an effect the other way counts as inactive or inconclusive. % is scaled to controls: 0 for no effect and ±100 for the full control effect; potency is read from the fitted curve at half-maximal effect.

SMILES	Giardia FBPA inh	RE007 growth inh	Tb PYK inh	Sm TGR inh	LmPK inh
O=C1C=C(O)c2c(O)cccc2C1=O	?	·	·	50µM*	-7%
CCOc1ccc(N(C(=O)c2snc(C(N)=O)c2N)C(C(=O)NCC2CCCO2)c2ccco2)cc1 (stereo unspecified)	4%	2%	-4%	-14%	1%
Cn1c(=O)n(-c2cccc(Cl)c2)c(=O)c2sc3ccccc3c21	·	·	-1%	4%	·
O=C1ON=C(c2ccccc2)/C1=C/c1ccc(OS(=O)(=O)c2ccccc2)cc1	1%	2%	-24%	8.9µM*	4%
Cc1ccccc1-n1sc2cc(F)ccc2c1=O	?	-92%	8.9µM*	-27%	21%
CC(=O)c1cccc(N=Cc2c(O)ccc3ccccc23)c1	?	-14%	1%	-17%	1%
O=C(NNC(=O)c1cc(-c2ccco2)nc2ccccc12)c1ccccc1	-4%	4%	-3%	11µM*	5%
CC(CCc1ccccc1)NS(=O)(=O)c1ccccc1 (stereo unspecified)	0%	3%	-7%	1%	2%
CCOC(=O)CSC1=NC(=O)/C(=C/c2ccc(OC)cc2)S1	-5%	?	-14%	6.3µM*	-24%
CC[C@]1(c2ccccc2C)ON(c2ccccc2C(F)(F)F)C1=O	·	10%	-7%	56µM*	·
Cc1cccnc1NC(=S)NC(=O)/C=C/c1ccco1	-24%	?	4%	?	3%
CCOC(=O)CC1CCCCN1C(=O)c1ccc2oc(CCc3ccccc3)nc2c1 (stereo unspecified)	5%	-8%	-6%	-5%	11%
Cc1ccc(N2C(=O)CC(Sc3ccccc3C(=O)O)C2=O)cc1 (stereo unspecified)	7%	10µM*	-2%	13µM*	3%
Cc1cc(O)c(C(c2ccc(Cl)cc2)N2CCN(c3ccccc3)CC2)c(=O)n1Cc1ccco1 (stereo unspecified)	·	·	5%	5µM*	·
CC(C)COc1ccc(Cc2cnc(N)nc2N)cc1	7%	0%	5%	-2%	-3%
CCN(CC)C(=O)N1CCN(C(=O)N(CC)CC)CC1	2%	-5%	-3%	0%	0%
COc1ccc(N(C(=O)c2ccco2)C(C(=O)NC2CCCC2)c2ccc(N(C)C)cc2)cc1 (stereo unspecified)	-2%	-6%	4%	0%	7%
O=C(NC(=S)NCCc1ccccc1)c1ccccc1	7%	-19%	2%	18µM*	2%
Cc1ccccc1-n1c(-c2csc(C)c2C)n[nH]c1=S	9%	14%	?	0%	7.9µM*
CCc1ccccc1NC(=O)CN(c1cccc(C)c1C)S(C)(=O)=O	·	·	-2%	-3%	·
CS(=O)(=O)c1ccc(Cl)c(NC(=O)CCN2C(=O)NC3(CCCC3)C2=O)c1	·	8%	-22%	·	·
Cc1ccc(C(=O)/C=C/C(=O)O)cc1	8%	-18%	?	2.5µM*	-2%
COc1ccc(NC(=O)C2C3C=CC(C3)C2C(=O)O)cc1 (stereo unspecified)	-5%	-1%	2%	-17%	-2%
c1ccc(-c2cn3c4c(sc3n2)CCCC4)cc1	-19%	25µM*	-8%	6%	14µM*
Cc1[nH]c2ccccc2c1C(O)CN1CCN(c2cccc(C(F)(F)F)c2)CC1 (stereo unspecified)	-19%	-3%	-7%	32µM*	2%
SMILES	Giardia FBPA inh	RE007 growth inh	Tb PYK inh	Sm TGR inh	LmPK inh
CCOC(=O)c1ccc(N/C=C/C(=O)c2ccco2)cc1	3%	-3%	-11%	-1%	14µM*
COC(=O)C1=C(O)/C(=C\c2sccc2C)N=C1C	-7%	-23%	-4%	-4%	-12%
O=c1[nH]c(=O)n(CCC2=CCCCC2)c(O)c1/C=N/Nc1cccc2ccccc12	-28%	2%	8%	20µM*	-3%
O=C1C(Cl)=C(Nc2ccccc2O)C(=O)N1CCc1ccccc1	-16%	·	-7%	28µM*	-2%
CC(C)(O)[C@H]1Cc2cc3ccc(=O)oc3cc2O1	9%	-6%	-12%	1%	0%
COc1ccc(CN(C)Cc2c(O)ccc3ccccc23)cc1	-3%	-14%	2%	3.2µM*	9%
O=C(N/N=C/C=C\c1ccco1)c1cccnc1	-25%	2%	-11%	25µM*	4%
Cc1oc2cc(Br)c(O)c(Br)c2c1-c1ccccc1	6%	?	0%	10µM*	2%
O=S(=O)(c1cnc(Cl)c(Cl)c1)N1CCCc2ccccc21	-14%	-1%	0%	?	0%
NNC(=O)/C=C/c1ccc(Cl)cc1Cl	-2%	-5%	0%	-10%	-1%
Cc1oc(/N=C/c2ccccc2)c(C#N)c1C	-9%	16%	1%	-3%	-8%
COC(=O)c1ccc(C(C(=O)NC2CCCCC2)N(Cc2ccc(F)cc2)C(=O)Cc2cccs2)cc1 (stereo unspecified)	-1%	·	-11%	-9%	5%
O=C(CC(Cc1ccccc1)c1ccco1)NCc1ccco1 (stereo unspecified)	3%	15%	1%	?	11%
CC(=O)Nc1cccc(NC(=S)Nc2ccc(F)c(Cl)c2)c1	?	0%	5%	28µM*	-5%
COc1ccc(/C=C2\C(=O)ON=C2c2ccccc2)cc1	-8%	?	-25%	?	0%
CCn1cc(C(=O)OCC(=O)Nc2ccc(F)cc2F)c(=O)c2ccc(C)nc21	·	·	-8%	-3%	·
Cc1cc(SCC(=O)NC(=O)NCc2ccco2)nc2c(C)cccc12	5%	10%	-11%	?	10%
Cc1ccc(C(=O)N2CCN(c3ccc(NC(=O)c4ccc(Br)o4)cc3)CC2)cc1	-6%	12%	-9%	9%	1%
NC(CSCc1cccc(Br)c1)C(=O)O (stereo unspecified)	-9%	-8%	-7%	40µM*	-5%
CC(/C=C/c1ccco1)=N\NC(=O)C(O)c1ccccc1 (stereo unspecified)	-4%	1%	-16%	?	0%
